Assay results published in PubChem BioAssay (EPA / NIEHS).
Calls of active or inactive are those of the source. The calls were made as follows: active = hit-call score of the fitted dose curve at least 0.9, where 1 is the maximum; inactive = score below 0.9.

Assay: CCTE_Shafer_MEA_acute_cross_correlation_area: CCTE's Neural Acute Assay for Area of Cross Correlation, Shafer Lab (AID 2284024);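 also: curves fitted for loss of cross-correlation area so actives lower synchrony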
Procedure: CCTE_Shafer_MEA_acute assay is conducted using Axion Biosystems 48 well microelectrode array (MEA) plates and Maestro recording system. Each well of the MEA plate contains a grid of 16 microelectrodes embedded in the culture surface. Electrically active cells, such as neurons, can be cultured over the electrodes, and electrical activity in these cells can be recorded extracellularly. The spontaneous firing of neurons is captured from each electrode on a microsecond timescale providing both temporally and spatially precise data. […] The CCTE_Shafer_MEA_acute assay uses primary cultures of rat cortical neurons. As these cultures mature over time, neural networks develop functional activity and form cohesive networks in which electrical activity can be highly coordinated. Baseline 40-minute recordings are made on days post-plating 13 or 15, followed by a secondary 40-minute recording after chemical exposure.CCTE_Shafer_MEA_acute_cross_correlation_area is a component of the CCTE_Shafer_MEA_acute assay. It measures the area under the well-wide pooled inter-electrode cross-correlation of action potential firing (not normalized to auto-correlations) within a window centered around 0 for the phase lag during a recording in a microelectrode array (MEA) using Axion Biosystems Maestro 768 channel amplifier with the AxIS adaptive spike detector. The recordings before and after chemical treatment are used to calculate a percent change in the cross correlation area in each well.Data from the assay component CCTE_Shafer_MEA_acute_cross_correlation_area was analyzed into 1 assay endpoint. This assay endpoint, CCTE_Shafer_MEA_acute_cross_correlation_area, was analyzed in the negative analysis fitting direction relative to DMSO as the negative control and baseline of activity. Using a type of functional reporter, gain or loss-of-signal activity can be used to understand electrical activity.
Spontaneous activity in the cortical cultures was recorded using an Axion Biosystems Maestro 768 channel amplifier and Axion Integrated Studios (AxIS) v1.8 (or later) software. The amplifier recorded from all channels simultaneously (gain = 1200 x; sampling rate = 12.5 kHz/channel): raw signals were filtered with a Butterworth band-pass filter (300-5000 Hz), which filters out slower local field potentials leaving only fast potentials, i.e., "spikes", arising from extracellular currents associated with action potentials (Pine 2006; Wheeler and Nam 2011). On-line spike detection of filtered signals was conducted with the AxIS adaptive spike detector, using a threshold of 8x the root mean squared (rms) noise on each channel. Any electrodes with rms noise levels greater than 5 uV were grounded (e.g., no data were recorded). Once grounded, an electrode was grounded for the duration of the experiment. All recordings were conducted at 37 C. Wells were deemed usable if on the day of the exposure >/= 10 electrodes were active (defined as >/= 5 spikes/min). On DIV 13 or 15, a minimum of three wells from one cortical culture preparation were treated with each compound (0.03-40 uM). Prior to recording baseline activity, each mwMEA plate was placed in the Maestro at 37 C and allowed to sit for 20 min while firing rates stabilized. Baseline activity (40 min) was recorded before the addition of each compound. An additional 40 min of spontaneous activity was recorded in the presence of each compound. Changes in network parameters relative to baseline were assessed following compound treatment.
For CC(C)C(=O)Nc1ccc([N+](=O)[O-])c(C(F)(F)F)c1, the outcome was “inactive”.
In the case of CCCc1ccccc1, the outcome is reported as “inactive”.
With O=S(=O)(O)c1ccc(N=Nc2c(O)ccc3cc(S(=O)(=O)O)ccc23)cc1 the outcome was “inactive”.
In the case of CC[C@H](C)C(=O)O[C@H]1C[C@H](O)C=C2C=C[C@H](C)[C@H](CC[C@@H](O)C[C@@H](O)CC(=O)O)[C@H]21, the outcome is reported as “inactive”.
With COCc1nnc(-c2ccc[n+]([O-])c2)n1-c1c(Cl)c(Cl)cc2[nH]c(=O)c(=O)[nH]c12 the outcome was “inactive”.
With OC(CCl)CCl the outcome was “inactive”.
For CCCCCCCC/C=C\CCCCCCCC(=O)OC[C@@H](O)[C@H]1OC[C@H](O)[C@H]1O, the outcome was “inactive”.
With COc1cc2c(c(OC)c1OC)-c1ccc(OC)c(=O)cc1[C@@H](NC(C)=O)CC2 the outcome was “inactive”.
For CCCCC(CC)C(=O)OCCOCCOCCOC(=O)C(CC)CCCC (stereo not drawn), the outcome was “inactive”.
With CCCCCCCC1CCC(=O)O1 (stereo not drawn) the outcome was “inactive”.
With C=CCc1cc(S(=O)(=O)c2ccc(O)c(CC=C)c2)ccc1O the outcome was “inactive”.
In the case of OCc1ccccc1, the outcome is reported as “inactive”.
For Cc1ncc([C@@H](CCCCCCc2ccc3c(n2)NCCC3)CC(=O)O)cn1, the outcome was “inactive”.
In the case of c1ccc2cc3ccccc3cc2c1, the AC50 is reported as 6.87 nM (active).
For COc1cc(C(C)C)c2c(c1)S(=O)(=O)N(COc1cc(=O)n3cccc(OCCN4CCCCC4)c3n1)C2=O, the outcome was “inactive”.
For Cn1c(=O)c2[nH]cnc2n(C)c1=O, the outcome was “inactive”.
For CCc1ccc(O)c(C(C)(C)C)c1, the outcome was “inactive”.
With c1ccc(C(O[C@@H]2CCCN(CCc3ccc4c(c3)OCO4)C2)c2ccccc2)cc1 the outcome was “inactive”.
